Screens as filed in PubChem BioAssay.
SW480 rerep: A quantitative high throughput screen for small molecules that induce DNA re-replication in SW480 colon adenocarcinoma cells | SW480 DNA re-replication, Hoechst DNA content imaging, 48 h | 340,000 compounds, 1.8% hits | Potency, µM (doses to about 46.1 µM), inactives show at the highest dose re-replication activation, actives largely listed as activators; also: potency is read from the fitted curve at half-maximal effect; % of control where 0% means no effect; nearly all actives have a fitted effect of over 55% in size
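Compounds, transferred as 23 nL by pin tool, were incubated with cells for 48 hr; DNA content per nucleus was then quantified by Hoechst staining and fluorescence plate imaging.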
DT40 TDP1 CPT: qHTS for Inhibitors of human tyrosyl-DNA phosphodiesterase 1 (TDP1): qHTS in cells in presence of CPT | chicken DT40 Tdp1-/-;hTDP1 cells + 20 nM CPT, ATP luminescence, 48 h | Potency, µM (highest dose often 46.2 µM), for the others: top-dose activity change, negative = growth inhibition, hits mostly inhibitors | 420,000 compounds, 12% hits | AID 686979, 2013; also: potency is read from the fitted curve at half-maximal effect; % is scaled to controls: 0 for no effect and ±100 for the full control effect; nearly all actives have a fitted effect of over 55% in size
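Chicken DT40 Tdp1-/- cells complemented with human TDP1, 400 cells/well, exposed to compounds plus 20 nM camptothecin for at least 48 h at 37 C; viability read as ATP content by CellTiter-Glo luminescence.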
TDP1 cell noCPT: qHTS for Inhibitors of human tyrosyl-DNA phosphodiesterase 1 (TDP1): qHTS in cells in absence of CPT; DT40 Tdp1-/- hTDP1 cells, no CPT, ATP luminescence, 48 h; Potency, µM (titrated, usually from 46.2 µM), inactives show at the top dose activity change, negative = growth inhibition, most hits filed as inhibitors; 420,000 compounds, 15% hits; also: potency is read from the fitted curve at half-maximal effect; % is scaled to controls: 0 for no effect and ±100 for the full control effect; nearly all actives have a fitted effect of over 55% in size
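Compound effects on proliferation are scored in DT40 Tdp1-/-;hTDP1 cells in the absence of CPT. ATP levels (CellTiter-Glo luminescence) are recorded after a ≥48 hr, 37 °C incubation.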
BCR signal inh: qHTS Assay to Find Inhibitors of Chronic Active B-Cell Receptor Signaling; 340,000 compounds, 0.05% hits; Potency, µM (highest dose often 46.1 µM), for the others: at the top dose activity change, negative = inhibition, actives largely listed as inhibitors; AID 493014, 2011; ABC-DLBCL IkBa-CBG/CBR reporter, luminescence ratio, 4 h; active = well fitted inhibition curve with a large enough effect in the signal ratio, with a control signal flat, not every such curve was filed as active; inconclusive = small, poorly fitted or top-dose-only effect, or effect the other way, or a change in a side signal; the % refers to the signal ratio;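 also: potency is read from the fitted curve at half-maximal effect; plate controls were basal doxycycline-induced cells for no effect and cells given 10 µM MG132 for full effect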
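TMD8 human ABC-DLBCL cells with doxycycline-inducible IκBα–green luciferase fusion and unfused red luciferase, in 0.5% FBS medium; compounds up to 46 uM, 4 h at 37C. Green/red luminescence ratio, filter-overlap corrected, fitted to concentration-response curves.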
MCF10A rerep: A quantitative high throughput screen for small molecules that induce DNA re-replication in MCF 10a normal breast cells. Potency, µM (highest dose often 46.1 µM), for inactives: at the highest dose activity, positive = re-replication, most hits filed as activators. MCF 10A DNA re-replication, Hoechst nuclear intensity, 48 h. 350,000 compounds, 2.9% hits; also: potency is read from the fitted curve at half-maximal effect; % of control where 0% means no effect; nearly all actives have a fitted effect of over 50% in size
IL-1B inflam inh: qHTS for Inhibitors of Inflammasome Signaling: IL-1-beta AlphaLISA Primary Screen | THP-1 LPS/ATP IL-1B secretion, AlphaLISA, 16 h; hits give low values | activity change, % at 57.5 µM | 360,000 compounds, 4.7% hits | AID 743279, 2014; in the data active = activity change below about -50%; inconclusive = mostly about -30% to -49%; also: % is scaled to controls: 0 for no effect and ±100 for the full control effect
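Secreted IL-1B measured by AlphaLISA bead assay after 16 h compound exposure of THP-1 cells; compounds (final up to 57.5 uM) added 1 h before LPS (250 ng/mL) and ATP (1.25 mM) stimulation; lower signal means less secretion.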
* = called active by the depositor; ? = inconclusive; · = not tested or not shown; [ ] = another dose, or the depositor's remark. Sampled rows, rich in hits. Any-hit rate of the full collection: about 19%. Unless noted, calls follow the shape of the dose curve; as a rule, active = well fitted curve in the direction sought with a large enough effect; inconclusive = small, poorly fitted or top-dose-only effect, or another doubt; inactive = no such curve, though single readings can be large; an effect the other way counts as inactive or inconclusive.

SMILES	SW480 rerep	DT40 TDP1 CPT	TDP1 cell noCPT	BCR signal inh	MCF10A rerep	IL-1B inflam inh
CCC(=O)N(Cc1cc2ccc(C)cc2[nH]c1=O)c1ccccc1OC	3.6%	?	?	?	-3.3%	9.7
CCC(C)Sc1cc(-c2nc3cc(C)ccn3c2NC2CCCCC2)ccc1OC (centres undefined)	?	20.6µM*	20.6µM*	-1.8%	?	-80.7*
CN(C)/C=N/S(=O)(=O)c1ccc(Cl)c(Cl)c1	-5.6%	7.1%	3.0%	-0.8%	3.3%	-17.2
CCNC(=O)C(=O)Nc1ccc(OC)c(Cl)c1	7.2%	-14.1%	?	?	-11.6%	0.0
Cc1ccc(C)c(Cn2c3ccccc3c3cnn(CC(=O)NCCCN4CCOCC4)c(=O)c32)c1	-0.5%	?	?	2.5%	10.5%	-55.4*
O=C(OCc1cn([C@H]2C[C@H](c3ccccc3)N(CC3CCCCC3)C[C@@H]2O)nn1)c1ccccc1	·	?	?	·	·	23.0
CCOC(=O)c1ccc(NC(=O)CSc2ccc(-c3ccccn3)nn2)cc1	10.5%	20.6µM*	18.4µM*	1.2%	?	59.5
CCOCCCNC(=O)C1CCN(c2nn3cc(-c4ccc(F)cc4)nc3s2)CC1	·	20.6µM*	14.6µM*	·	·	·
CN(C)S(=O)(=O)n1cc(/C=C(\NC(=O)c2ccccc2)C(=O)NCCCn2ccnc2)c2ccccc21	?	-21.0%	-26.7%	2.0%	4.5%	-10.9
O=C(c1ccccc1)c1ccc(OCC(O)CNCc2ccc(Cl)cc2)cc1 (centres undefined)	-3.9%	?	?	-9.0%	?	-60.5*
CCOC(=O)c1ccc(NC(=S)N(CCCN(CC)CC)Cc2ccco2)cc1	-2.0%	9.0%	-26.7%	-2.5%	?	-55.4*
COc1cc(C(O)c2nc(-c3ccc(F)cc3OC)cs2)ccc1F (centres undefined)	·	?	?	·	·	-3.1
CCOc1ccc(C2c3c(-c4cc(C)ccc4O)n[nH]c3C(=O)N2Cc2cccnc2)cc1OCC (centres undefined)	·	0.8%	-18.5%	·	·	·
COc1cc(C(=O)NCc2nnc(SCC(=O)NC3CCCC3)o2)cc(OC)c1OC	1.4%	8.6%	5.1%	-2.3%	4.1%	39.8
Cc1ccc(-c2noc(CN(C(=O)c3cccc(Br)c3)C(C)C)n2)cc1	1.2%	?	?	2.4%	30.0%	-16.7
Cc1nc(SC(C(=O)c2ccccc2)c2ccccc2)nc2ccccc12 (centres undefined)	-4.1%	?	?	2.3%	3.2%	39.8
CCN1C(=O)[C@@H]2[C@@H](c3ccc(-c4ccc5c(c4)OCO5)c(OC)c3)N3CCCC[C@@]3(C(=O)OC)[C@@H]2C1=O	19.7%	?	?	8.3%	-2.3%	16.9
CC1=C(C(=O)Nc2ccccc2)C2(CCCCC2)C(C#N)=C(SCC(N)=O)N1	?	?	16.4µM*	?	16.5%	15.2
Cc1cccc(-n2c(O)c(C=NCc3ccccn3)c3ccccc3c2=O)c1	0.6%	18.4µM*	?	7.0%	-1.1%	?
COc1ccc2c(c1)cc1c(=O)n(CC(=O)NC3CC3)nc(C)n12	·	-1.9%	4.0%	·	·	·
OCCN1CCN(c2ncnc3c2c(-c2ccccc2)cn3-c2ccc(Br)cc2)CC1	14.8%	?	?	-14.8%	?	-83.2*
CCC(=O)Nc1cccc(C(=O)c2ccc(C)c(C)c2)c1	-23.2%	-29.4%	20.6µM*	-13.1%	15.1%	?
COc1cc(C2SCC(=O)N2Cc2ccccc2)cc(OC)c1OC (centres undefined)	-20.9%	-13.4%	-24.9%	?	-1.2%	14.9
